Experimental findings from PubChem BioAssay (NCI) are described below.

The nature of experiment [1]: NCI Yeast Anticancer Drug Screen. Data for the rad50 strain (AID 155).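 Further: 0% = growth of vehicle-only cultures of the same strain.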 As to conditions: S. cerevisiae rad50 strain growth inhibition; at 50.0 µM; active compounds read high. An outline of the steps:
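A DNA repair-deficient yeast mutant serves as the test organism; compound-induced growth inhibition is calculated against vehicle-treated cells.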

A short description of experiment [2]: NCI Yeast Anticancer Drug Screen. Data for the mec2-1 strain (AID 157). As to conditions: S. cerevisiae mec2-1 strain, at 50.0 µM, active compounds read high. An outline of the steps:
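mec2-1 yeast strain, carrying an alteration in DNA damage repair or cell cycle control, was exposed to compounds; growth inhibition was measured relative to vehicle-treated controls.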

Experiment [3] is described as follows: NCI Yeast Anticancer Drug Screen. Data for the sgs1 mgt1 strain (AID 161).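 Further: 0% = growth of cultures given vehicle only.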 As to conditions: S. cerevisiae sgs1 mgt1 strain, at 50.0 µM, active compounds read high. Summed up: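 Yeast cells carrying a defined DNA-repair defect were exposed to test compounds. Growth inhibition was measured relative to vehicle-treated controls.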
Experiment [4] is described as follows: NCI Yeast Anticancer Drug Screen. Data for the cln2 rad14 strain (AID 165).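 Further: 0% = growth equal to vehicle treated cultures.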 As to conditions: S. cerevisiae cln2 rad14 strain, at 50.0 µM, active compounds read high. An outline of the steps: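 Yeast carrying cln2 and rad14 alterations (cell cycle control and DNA damage repair) were exposed to compounds. Growth inhibition was measured against vehicle-treated controls.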

The nature of experiment [5]: NCI Yeast Anticancer Drug Screen. Data for the bub3 strain (AID 167). As to conditions: S. cerevisiae bub3 mutant strain, at 50.0 µM, active compounds read high. Summed up:
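Inhibition values come from growth of compound-treated mutant yeast normalised to vehicle-treated controls.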

Experiment [6] is described as follows: NCI Yeast Anticancer Drug Screen. Data for the mlh1 rad18 strain (AID 175). The note with it: S. cerevisiae mlh1 rad18 strain growth inhibition; at 50.0 µM; active compounds read high. An outline of the steps: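 Growth inhibition of the yeast strain was measured after compound exposure and expressed relative to vehicle-treated controls. The strain carries defined defects in DNA damage repair.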

About 79,000 compounds went through this panel and 15% of them were active in at least one assay; those are over-represented in the sample as a whole. Unmarked numbers belong to inactive results. Active and inactive are the calls of the source. No stated cut-off is given here; in the data, active means growth inhibition above about 70%; inactive means the rest.

As for `Cc1ccc(Nc2ccc(Nc3ccc(C)cc3)c3c2C(=O)c2ccccc2C3=O)cc1`, the growth inhibition is -1.05% in experiment [1]; -16.9% in experiment [2]; -4.15% in experiment [3]; 5% in experiment [4]; -8.2% in experiment [5]; -4.45% in experiment [6].
As to `CCOc1ccc(C(C)(C)c2cc3c(cc2OC)OCO3)cc1`, the growth inhibition in experiment [1] was -16.2%; in experiment [2] it was -27.8%; in experiment [3] it was -39.9%; in experiment [4], -24.8%; in experiment [5] it was -21.9%; in experiment [6], -6.45%.
For the compound `C/C(=N/NC(=S)N1CCCCC1)c1ccccc1O`, the growth inhibition in experiment [1] was -17.4%; in experiment [2] it was -41.7%; in experiment [3] it was 1.55%; in experiment [4], 4.4%; in experiment [5], -10.6%; in experiment [6], -5.75%.
In the case of `CC12CCC(O)CC1=CCC1C2CCC2(C)C(C(=O)O)=CCC12` (stereo unspecified), the growth inhibition in experiment [1] was 1.3%; in experiment [2], 46.5%; in experiment [3], 29.6%; in experiment [4], 21.8%; in experiment [5], 49.1%; in experiment [6], 34.5%.
As to `Cc1cc(C)nc(NC(=O)c2cc(C(=O)O)c(C(=O)Nc3cc(C)cc(C)n3)cc2C(=O)O)c1`, the growth inhibition is -20.3% in experiment [1]; -3.1% in experiment [2]; -18.8% in experiment [3]; -27.6% in experiment [4]; 3.25% in experiment [5]; -23.9% in experiment [6].
Regarding `COc1cc(NC(N)=O)ccc1Nc1c2ccc(N)cc2nc2cc(N)ccc12`, the growth inhibition in experiment [1] is 69.8%; in experiment [2], 22.6%; in experiment [3] it was 9.05%; in experiment [4], 43%; in experiment [5], -14.9%; in experiment [6] it was 27.6%.
With `CC(=O)Oc1ccc(I)cc1C(=O)O`, the growth inhibition in experiment [1] was 5.7%; in experiment [2], -29.4%; in experiment [3] it was 1.25%; in experiment [4], -12.7%; in experiment [5], 6.75%; in experiment [6] it was -11.8%.
As for `CCS(=O)CCO` (stereo unspecified), the growth inhibition in experiment [1] was -22.7%; in experiment [2], -20.4%; in experiment [3] it was -15.8%; in experiment [4] it was -21.8%; in experiment [5] it was 10.8%; in experiment [6], -14.2%.
`N=C1C=Cc2ccccc2/C1=N/N=c1/ccccn1O`: the growth inhibition in experiment [1] was 72.2% (active); in experiment [2] it was 91.6% (active); in experiment [3] it was 73.5% (active); in experiment [4], 51.7%; in experiment [5], 98.3% (active); in experiment [6], 78.2% (active).
For the compound `O=c1c2cc(S(=O)(=O)Nc3c(Cl)cccc3Cl)ccc2ncn1NS(=O)(=O)c1ccc2ccccc2c1`, the growth inhibition is -21.8% in experiment [1]; -8.6% in experiment [2]; -12.4% in experiment [3]; 10.4% in experiment [4]; -7.9% in experiment [5]; -3.75% in experiment [6].
For the compound `CN(/N=C/C=N/N(C)C1=NCCN1)C1=NCCN1`, the growth inhibition in experiment [1] was 4.35%; in experiment [2], -5.75%; in experiment [3] it was 0.15%; in experiment [4], 8.05%; in experiment [5] it was 0.25%; in experiment [6], -9.65%.
Turning to `O=C(N/C(=C\c1ccccc1)C1Nc2ccccc2C(=O)O1)c1ccccc1` (stereo unspecified), the growth inhibition in experiment [1] is -6.8%; in experiment [2], 2.95%; in experiment [3] it was -19.6%; in experiment [4], -17.2%; in experiment [5], -8.95%; in experiment [6] it was -24.7%.
With `CC(=O)Nc1ccc(C(=O)NN2C(=O)CSC2c2ccc(O)cc2)cc1` (stereo unspecified), the growth inhibition was -36% in experiment [1]; -36.1% in experiment [2]; -44.5% in experiment [3]; -15.7% in experiment [4]; -30.2% in experiment [5]; -49.7% in experiment [6].
For `O=C(CC(c1ccccc1)C(Br)[N+](=O)[O-])c1ccccc1` (stereo unspecified), the growth inhibition in experiment [1] is 27.6%; in experiment [2], -0.35%; in experiment [3] it was 36.6%; in experiment [4] it was -9.9%; in experiment [5], 40%; in experiment [6] it was 32.4%.
As for `COc1ccc(CCC(C)(O)c2ccccc2)cc1` (stereo unspecified), the growth inhibition in experiment [1] was 11.7%; in experiment [2], -1.35%; in experiment [3], 11.2%; in experiment [4] it was -1.05%; in experiment [5] it was 41.9%; in experiment [6], -2.55%.
As for `Cc1cccc(C(=O)c2ccccc2Cc2cccc3ccccc23)c1C`, the growth inhibition was 5.1% in experiment [1]; -6.8% in experiment [2]; 7.2% in experiment [3]; -6.45% in experiment [4]; 9.5% in experiment [5]; -15.5% in experiment [6].
Regarding `O=C(O)CCCc1ccc2sc3ccccc3c2c1`, the growth inhibition is 47.4% in experiment [1]; 32.6% in experiment [2]; 27.6% in experiment [3]; 50.5% in experiment [4]; 24.9% in experiment [5]; 76.8% (active) in experiment [6].
On to `CC(C)C(=O)Nc1ccc(Cl)c(Cl)c1`, for which the growth inhibition in experiment [1] is 33.9%; in experiment [2] it was 6.35%; in experiment [3], 44.3%; in experiment [4], 41.2%; in experiment [5] it was -4.05%; in experiment [6], 58.1%.
For `CCN(CCO)C(=O)C1(c2ccccc2)CCCCC1`, the growth inhibition in experiment [1] is 11.8%; in experiment [2] it was -9.7%; in experiment [3] it was 9.35%; in experiment [4] it was 28%; in experiment [5], 18.4%; in experiment [6], -1.4%.
Consider `O=C1c2ccccc2CC12Cc1ccc3c(c1C2=O)CCCC3` (stereo unspecified), for which the growth inhibition was -11.2% in experiment [1]; -14.4% in experiment [2]; -3.85% in experiment [3]; -30.2% in experiment [4]; -3.55% in experiment [5]; -33.5% in experiment [6].
In the case of `Cc1ccc(-c2cc(=O)c3cccc(CC(=O)O)c3o2)cc1`, the growth inhibition is 47.4% in experiment [1]; -38.9% in experiment [2]; -20.5% in experiment [3]; -3.45% in experiment [4]; -25.8% in experiment [5]; -1.2% in experiment [6].
